G9a inh: qHTS Assay for Inhibitors of Histone Lysine Methyltransferase G9a; Potency, µM (series often up to 102 µM), for the others: top-dose activity, negative = inhibition, hits mostly inhibitors; Histone-lysine N-methyltransferase EHMT2 (Homo sapiens), Q96KQ7; 350,000 compounds, 8.8% hits; G9a H3K9 monomethylation, AlphaScreen, 2 h; note: potency is the fitted concentration of half-maximal effect; % is set by controls: 0 for no effect and ±100 for the full control effect; nearly all actives have a fitted effect of over 75% in size
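Methyltransferase reactions run at room temperature for 2 h (20 nM enzyme, 500 nM biotin-H3K9 peptide, 20 uM SAM) after a 15 min compound preincubation; product detected by AlphaScreen beads and anti-H3K9me1 antibody.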
HP1b chromo inh: HTS for Inhibitors of HP1-beta Chromodomain Interactions with Methylated Histone Tails | Chromobox protein homolog 1 (Homo sapiens), P83916 | AlphaScreen HP1-beta / biotin-H3K9me3 peptide binding | Potency, µM (top dose mostly 114 µM), for the others: top-dose activity change, negative = inhibition, hits mostly inhibitors | 390,000 compounds, 0.56% hits; note: potency is the fitted concentration of half-maximal effect; nearly all actives have a fitted effect of over 70% in size
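Compound inhibition of the preformed complex between 50 nM HP1-beta and 50 nM biotinylated H3K9me3 peptide was read by AlphaScreen. Buffer was PBS pH 7.4 with 0.01% Tween-20. Incubations ran 30 min at room temperature, with 10 ug/mL donor/acceptor beads.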
PLK1 PBD inh: qHTS for Inhibitors of PLK1-PDB (polo-like kinase 1 - polo-box domain): Primary Screen. Serine/threonine-protein kinase PLK1 (Homo sapiens), P53350. Plk1 PBD binding of FITC phosphopeptide, fluorescence polarization. Potency, µM, without a hit: max response, negative = inhibition, hits mostly inhibitors. 360,000 compounds, 2.8% hits; note: potency is the fitted concentration of half-maximal effect; series mostly up to about 57 µM; % is set by controls: 0 for no effect and ±100 for the full control effect; nearly all actives have a fitted effect of over 65% in size
Target sequence (P53350 whole entry, looked up, the tested form may be a part): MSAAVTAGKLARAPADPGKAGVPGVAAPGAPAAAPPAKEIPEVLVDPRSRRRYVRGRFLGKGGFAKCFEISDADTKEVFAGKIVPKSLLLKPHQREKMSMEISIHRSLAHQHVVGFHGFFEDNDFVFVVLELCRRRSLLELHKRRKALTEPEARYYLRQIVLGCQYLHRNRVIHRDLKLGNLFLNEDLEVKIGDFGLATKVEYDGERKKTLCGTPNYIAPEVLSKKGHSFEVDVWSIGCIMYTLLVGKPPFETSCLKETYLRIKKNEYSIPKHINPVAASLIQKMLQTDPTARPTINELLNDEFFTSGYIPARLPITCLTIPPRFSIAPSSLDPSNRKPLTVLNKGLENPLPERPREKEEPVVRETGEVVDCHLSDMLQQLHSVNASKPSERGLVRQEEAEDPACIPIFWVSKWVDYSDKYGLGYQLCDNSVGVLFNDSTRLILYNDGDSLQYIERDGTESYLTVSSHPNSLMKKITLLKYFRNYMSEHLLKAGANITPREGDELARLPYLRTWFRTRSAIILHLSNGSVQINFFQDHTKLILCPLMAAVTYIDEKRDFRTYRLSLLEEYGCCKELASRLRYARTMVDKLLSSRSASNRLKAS
PI5P4K alpha inh: qHTS for Inhibitors of phosphatidylinositol 5-phosphate 4-kinase (PI5P4K). AID 652105, 2013. PI5P4Kalpha enzyme, ADP-Glo luminescence, 60 min; active compounds read low. Phosphatidylinositol 5-phosphate 4-kinase type-2 alpha (Homo sapiens), P48426. max response, %. 330,000 compounds, 1.2% hits; active = max response of -50% or lower; inconclusive = between -30% and -50%; inactive = -30% or higher; note: value at the top dose of about 77 µM; % is set by controls: 0 for no effect and ±100 for the full control effect
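ADP-Glo luminescence end-point read after a 60 min room-temperature kinase reaction of PI5P4Kalpha plus substrate, initiated with ATP at 5 microM final. Buffer: 0.038 M HEPES pH 7.4, EGTA, 0.1% CHAPS, 5% DMSO.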
JMJD2A Tudor inh: qHTS Assay for Inhibitors of JMJD2A-Tudor Domain. Lysine-specific demethylase 4A (Homo sapiens), O75164. AlphaScreen JMJD2A-Tudor / H3K4me3 peptide binding. Potency, µM (titrated, usually from 114 µM), for the others: top-dose activity change, negative = inhibition, hits mostly inhibitors. 390,000 compounds, 4.4% hits; note: potency is the fitted concentration of half-maximal effect; % is set by controls: 0 for no effect and ±100 for the full control effect; nearly all actives have a fitted effect of over 50% in size
BAZ2B inh: qHTS Assay for Inhibitors of BAZ2B | AID 504333, 2011 | AlphaScreen BAZ2B-H3K14Ac peptide displacement | Potency, µM (doses to about 114 µM), inactives show at the highest dose activity change, negative = inhibition, usual class: inhibitors | 360,000 compounds, 4.4% hits; note: potency is the fitted concentration of half-maximal effect; % is set by controls: 0 for no effect and ±100 for the full control effect; nearly all actives have a fitted effect of over 60% in size
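AlphaScreen displacement: compounds (up to 110uM) incubated 30 min at room temperature with a preformed 50 nM BAZ2B/50 nM biotinylated H3K14Ac peptide complex in PBS pH 7.4 with Tween-20. Donor and acceptor beads at 10 ug/mL final added, 20 min light-protected before reading.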
Numbers without * were called inactive; ? = inconclusive; · = not tested or not shown; [ ] = another dose, or the depositor's remark. Compounds with a hit are over-represented: about 12% of the library has one in this group of screens. Unless noted, calls come from the whole dose curve; as a rule, active = well fitted curve in the direction sought with a large enough effect; inconclusive = small, poorly fitted or top-dose-only effect, or another doubt; inactive = no such curve, though single readings can be large; an effect the other way counts as inactive or inconclusive.

SMILES	G9a inh	HP1b chromo inh	PLK1 PBD inh	PI5P4K alpha inh	JMJD2A Tudor inh	BAZ2B inh
CC(=O)Nc1nnc2n1CCS2	14µM*	-8%[57 µM]	·	·	22µM*	-4%
COc1cc(C(=O)CCN2CCC(c3ccccc3)C2)cc(OC)c1OC (stereo not drawn)	3.5µM*	24%	27µM*	-2	-29%	-33%
O=S(=O)(NCc1ccccn1)c1cc(Cl)ccc1Cl	79µM*	22%	0%	-6	-7%	-7%
O=C(/C=C/c1ccco1)Nc1ccccc1C(=O)Nc1cccc(C(=O)O)c1	50µM*	-4%	-21%	-8	-30%	-23%
Cc1cc(Cl)c(OCCCCNC(C)(C)C)c(Br)c1	8.9µM*	·	·	·	·	?
O=c1ccc2cc3c([nH]c4ccc(Br)cc43)oc-2c1O	?	·	·	·	·	45µM*
CN(C)CCn1c(=S)[nH]c2ncccc2c1=O	28µM*	0%	3%	4	7%	-35%
CCOC(=O)C1CCN(C(=O)CSc2nnc(-c3ccco3)n2-c2ccccc2)CC1	45µM*	27%	-11%	-5	-16%	-5%
C=CCN(CC=C)C(=O)COC(=O)c1ccc(Sc2ncn[nH]2)c([N+](=O)[O-])c1	28µM*	-1%	-8%	-22	-21%	?
COC(=O)CN1C(=O)CSc2ccc(S(=O)(=O)Nc3ccc(C(C)=O)cc3)cc21	3%[59 µM]	-9%	·	·	0%	-2%
CCOc1cc(N2CCOCC2)c(OCC)cc1NS(=O)(=O)c1ccc2c(c1)CC(=O)N2	·	·	1%	-21	·	·
Cc1c2ccncc2cc2c1[nH]c1ccccc12	·	42%[57 µM]	1%	-6	12%	·
O=C(CCCNC(=O)c1ccc(Cl)cc1)Nc1ccc(Br)cc1	12%	23%	-25%	22	-5%	-14%
COc1cccc(Cn2c(=O)n(-c3cc(C)cc(C)c3)c(=O)c3oc4ccccc4c32)c1	-23%[59 µM]	53%	·	·	-6%	-22%
COc1ccc(CCc2nnc(CCC(=O)NCCc3ncccc3C)o2)cc1	-6%[12.7 µM]	28%	-2%	1	-13%	-10%
C=CCNc1nc(C(=O)OCC(=O)c2ccc(Cl)cc2)cs1	50µM*	-38%	-26%	-20	50µM*	35µM*
Cc1ccc(C(=O)CC2(O)C(=O)N(CCc3ccccc3)c3ccc(Cl)cc32)cc1 (stereo not drawn)	?	21%	·	·	-24%	-22%
CN1CCN(C(=O)c2ccc(C(F)(F)F)cc2)CC1	?	42%	-3%	1	0%	?
N#Cc1ccccc1NC(=O)c1cc2c(=O)n3ccccc3nc2s1	-36%[59 µM]	14%	·	·	-3%	-5%
O=C(Nc1ccc2nc(-c3ccco3)c(-c3ccco3)nc2c1)N1CCCCCC1	5µM*	16µM*	24µM*	·	13µM*	11µM*
COC(=O)c1ccc(N=NNc2ccccc2)cc1	8.9µM*	6%	-9%	-4	-25%	?
O=C(Nc1ccc(-n2cnnn2)cc1)c1cccc(S(=O)(=O)N2CCCC2)c1	-3%[59 µM]	36%	-3%	2	-14%	9%
Cc1ccc(S(=O)(=O)N2CCN(Cc3cc(C(C)(C)C)ccc3O)CC2)cc1	-4%	24%	5%	-2	?	-25%
CCN(CC)S(=O)(=O)c1cc(NC(=O)CSc2nc3c(cc2C#N)C(=O)CC(C)(C)C3)ccc1C	4%[59 µM]	53%	-2%	4	-4%	-1%
COC(=O)C1=C(N)OC2=C(C(=O)CC(C)(C)C2)C1c1ccccc1OC (stereo not drawn)	?	39%	-11%	-6	-20%	?
SMILES	G9a inh	HP1b chromo inh	PLK1 PBD inh	PI5P4K alpha inh	JMJD2A Tudor inh	BAZ2B inh
O=C1C2C3C=CC(C3=C(c3ccccc3)c3ccccc3)C2C(=O)N1Cc1ccccc1 (stereo not drawn)	40µM*	25%	67µM*	0	-18%	-8%
CC[C@@]1(O)C(=O)OCc2c1cc1n(c2=O)Cc2cc3cc(O)ccc3nc2-1	-32%[2.33 µM]	·	·	·	·	·
COc1ccccc1/C=C(/C(=O)OCC(=O)Nc1ccccc1C)c1ccccc1	?	29%	5%	4	-18%	-5%
Cc1ccc(NC(=O)C2CCCN2S(=O)(=O)c2ccc3c(c2)C(C)(C)C(=O)N3C)cc1 (stereo not drawn)	6%[59 µM]	13%	·	·	-11%	?
Cc1cc(NCCCn2ccnc2)n2nc(C)c(-c3ccccc3)c2n1	-41%[59 µM]	0%	-7%	·	?	?
COCCN(Cc1nc2ccccc2c(=O)[nH]1)C(=O)c1cccc(S(=O)(=O)N2CCCC2)c1	19%[12.7 µM]	32%	-5%	-2	-9%	7%
O=C(/C=C\c1ccccc1)NCC(=O)N/N=C/c1ccc(O)cc1O	86%[59 µM]	39%	-17%	-10	-31%	-5%
CCOc1ccccc1NC1=NCC(=O)N1Cc1ccc(F)cc1	50µM*	13%	-12%	·	-15%	?
CCN=c1scc(-c2ccccc2)n1/N=C/c1ccccn1	?	?	-10%	1	28µM*	14µM*
CC1CCN(CC(=O)Nc2ccc(C(=O)N3CCCCC3)cc2)CC1	28µM*	?	3%	4	1µM*	50µM*
O=C(OCCCN1CCOCC1)c1ccc(O)c(O)c1	13µM*	22%	-7%	4	32µM*	-29%
CC(C)CC(=O)Nc1ccc(C(=O)CN2CCC(C)CC2)cc1	10µM*	31%	-15%	-19	-2%[57.1 µM]	7%
CC(=O)Nc1cc(C(=O)NCc2ccccc2Cl)ccc1Sc1ccc(F)cc1	8%[59 µM]	38%	·	·	-18%	2%
O=C(c1cccc(F)c1)N1CCC[C@@]2(CCN(Cc3nccs3)C2)C1	-3%[12.7 µM]	·	·	·	·	·
Cc1cc(CN2CCCC(CNC(=O)c3ccc(F)cc3)C2)cc(C)c1O (stereo not drawn)	79µM*	34%	-12%	-1	-15%	-12%
O=C(OCC#CCSc1nnc(-c2cccc3ccccc23)o1)c1cc(F)c(F)c(F)c1	·	·	·	·	21%	·
